For 21 molecules, inhibition results are on record in PubChem BioAssay.

Activity calls are given as the source filed them. The rule behind the calls is not given here.

Pantothenate synthetase (Mycobacterium tuberculosis (strain ATCC 25618 / H37Rv)), sequence (P9WIL5 whole entry, looked up): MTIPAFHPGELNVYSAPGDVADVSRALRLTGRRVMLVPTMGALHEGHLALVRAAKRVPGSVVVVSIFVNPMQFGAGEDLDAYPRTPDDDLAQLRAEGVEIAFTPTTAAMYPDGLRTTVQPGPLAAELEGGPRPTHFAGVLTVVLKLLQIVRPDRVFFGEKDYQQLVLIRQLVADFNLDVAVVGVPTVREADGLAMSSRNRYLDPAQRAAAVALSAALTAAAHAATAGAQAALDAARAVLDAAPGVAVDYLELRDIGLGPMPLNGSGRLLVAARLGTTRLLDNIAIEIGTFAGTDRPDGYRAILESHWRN

This experiment concerns the target Pantothenate synthetase (Mycobacterium tuberculosis (strain ATCC 25618 / H37Rv)) (UniProt P9WIL5). As to the kind of experiment: Coupled enzyme confirmation of inhibitors against recombinant Mtb PanC (AID 375).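 Note: 0% = full reaction with vehicle and 100% = no enzyme background.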 Particulars: coupled enzyme assay; at 10 µM, hits give high values.
For `CCOC(=O)C1(C(=O)OCC)C(c2ccccc2)CC(O)N1C(C)=O` (stereo unspecified), the inhibition was 0% (inactive).
For `CC1=CC2=C(OC1N(C)C)c1cccc3cccc(c13)C2=O` (stereo unspecified), the inhibition is 5% (inactive).
The result for `CCCCc1c(O)nc(SCC(=O)Nc2ccc3c(c2)CCC3)[nH]c1=O` reads 2% (inactive); that for `COc1cc(C2c3c(oc4c(C)cc(C)cc4c3=O)C(=O)N2Cc2cccnc2)ccc1O` (stereo unspecified), 0% (inactive).
With `CC1NC2(C(=O)N(Cc3ccccc3)c3ccccc32)C2C(=O)N(c3ccccc3)C(=O)C12` (stereo unspecified), the inhibition was 0% (inactive).
To `O=C(CCCn1c(=O)c2sccc2n(Cc2ccc(F)cc2)c1=O)NCc1ccco1` belongs 1% (inactive).
With `CCOC(=O)C1CCN(c2cc(C)nc3cc(-c4cccc(F)c4)nn23)CC1`, the inhibition was 3% (inactive).
Regarding `O=C(CSc1nnc(-c2cccnc2)o1)Nc1ccccn1`, the inhibition is 0% (inactive).
To `Cc1c(N(C)C)nc2ccccc2c1N` belongs 0% (inactive); to `O=S(=O)(c1ccc2c(c1)OCCO2)N1CCN(Cc2ccc3c(c2)OCO3)CC1`, 4% (inactive); to `CCOC(=O)c1ccc(N2C(=O)CC(NC3CCN(C(=O)c4ccc(F)cc4)CC3)C2=O)cc1` (stereo unspecified), 1% (inactive).
The result for `CO[C@H]1C=CO[C@@]2(C)Oc3c(C)c(O)c4c(O)c(c(C=NN5CCN(C)CC5)c(O)c4c3C2=O)NC(=O)C(C)=CC=C[C@H](C)[C@H](O)[C@@H](C)[C@@H](O)[C@@H](C)[C@H](OC(C)=O)[C@@H]1C` reads 3% (inactive); that for `O=C(Nc1ccc(Cc2ccncc2)cc1)C1CC1`, 0% (inactive).
The result for `Cc1cccc(NS(=O)(=O)c2cc(C(=O)OCC(=O)Nc3cc(C)on3)ccc2C)c1` reads 0% (inactive).
Take `Cc1ccc(C(=O)Nc2ccc(Cl)cn2)cc1S(=O)(=O)N1CCOCC1`: the inhibition was 0% (inactive).
The result for `COC(=O)c1cccc(NC(=O)CSc2nnc(COc3ccc(C#N)cc3)n2-c2ccccc2)c1` reads 2% (inactive); that for `CC1(C)CC(=O)c2cc(OCC(=O)N3CCN(c4ccccc4F)CC3)ccc2O1`, 6% (inactive); that for `COCCNC(=O)C(c1cccs1)N(C(=O)Cn1nnc2ccccc21)c1ccccc1` (stereo unspecified), 6% (inactive).
As for `CC1CCCN(c2ccc(C(=O)NCc3cccs3)cn2)C1` (stereo unspecified), the inhibition was 1% (inactive).
To `O=C(CSc1nnc(SCc2ccc(Cl)cc2)s1)N1CCN(C(=O)c2ccco2)CC1` belongs 7% (inactive); to `Cc1ccc2c(c1)NC(=O)C(CC(=O)NCCCN1CCN(c3cc(Cl)ccc3C)CC1)O2` (stereo unspecified), 1% (inactive).

The inhibition is the drop in the measured response relative to a control, in per cent.
